Drawing on PubChem BioAssay AID624330 (Southern Research Specialized Biocontainment Screening …, 2012), this text covers inhibition for 30 compounds.

Screen size: about 340,000 compounds; about 2,100 (0.62%) were called active. These entries were drawn from the full list. Measured potencies and affinities stand elsewhere. A number with no mark means an inactive call.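 The calls were made as follows: active = first-screen hits whose inhibition reached a set limit at any dose in the follow-up dose series; inconclusive = inhibition above the set first-screen limit but never retested; inactive = the rest.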

Sequence of Rac GTPase-activating protein 1 (Homo sapiens) (Q9H0H5 whole entry, looked up): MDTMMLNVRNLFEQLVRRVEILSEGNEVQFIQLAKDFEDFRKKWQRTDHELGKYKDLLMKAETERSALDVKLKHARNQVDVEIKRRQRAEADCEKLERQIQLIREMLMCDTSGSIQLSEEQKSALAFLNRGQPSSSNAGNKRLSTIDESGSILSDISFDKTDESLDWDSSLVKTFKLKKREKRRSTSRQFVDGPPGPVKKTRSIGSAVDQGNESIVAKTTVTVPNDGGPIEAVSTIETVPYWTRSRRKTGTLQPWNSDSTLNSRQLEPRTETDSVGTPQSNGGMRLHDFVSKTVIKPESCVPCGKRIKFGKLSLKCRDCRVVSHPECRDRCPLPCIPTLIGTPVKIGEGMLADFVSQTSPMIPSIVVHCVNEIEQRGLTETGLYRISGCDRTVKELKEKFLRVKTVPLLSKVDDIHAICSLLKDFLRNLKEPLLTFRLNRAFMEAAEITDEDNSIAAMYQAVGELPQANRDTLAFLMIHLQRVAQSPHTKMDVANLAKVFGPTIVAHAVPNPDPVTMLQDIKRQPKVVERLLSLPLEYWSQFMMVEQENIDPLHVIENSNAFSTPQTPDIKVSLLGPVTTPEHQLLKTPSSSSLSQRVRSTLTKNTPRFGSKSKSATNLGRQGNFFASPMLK

The test addresses Rac GTPase-activating protein 1 (Homo sapiens) (UniProt Q9H0H5). The test can be described thus: MgcRacGAP GTPase-activating activity inhibitors, confirmation, biochemical, ADP Hunter fluorescence, primary and confirmatory (AID 624330).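 Also: fluorescence reports GDP produced by GAP-driven GTP hydrolysis.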 Particulars: MgcRacGAP-stimulated Rac1 GTP hydrolysis, at 30 µM, stronger effect = higher value, GST-tagged Rac1 F28L mutant substrate.
Broadly, the inhibition is the change of the read-out against control, counted positive when it falls. As for `Cc1ncc([N+](=O)[O-])n1Cc1cccc2ccccc12`, the inhibition is 5.41%.

In the case of `CCCNC(=O)NC(=O)COC(=O)CNS(=O)(=O)/C=C/c1ccccc1`, the inhibition is 6.44%.

For the compound `COc1ccc(-n2c(=O)c3ccccc3c3ccccc3c2=O)cc1`, the inhibition is 11.5%.

`COc1ccc(Cn2c(=O)sc3ccccc3c2=O)cc1`: the inhibition was 3.77%.

As to `O=c1c2ccccc2sn1-c1ccc(S(=O)(=O)N2CCCC2)cc1`, the inhibition was 21.2%.

On to `O=c1sc2ccccc2c(=O)n1Cc1ccccc1F`, for which the inhibition was 7.23%.

Regarding `Cn1sc2ccccc2c1=O`, the inhibition is 18%.

With `Cc1ccc(Cn2c(=O)sc3ccccc3c2=O)cc1`, the inhibition is 5.22%.

As to `O=C(O)c1cn(-c2ccc(F)cc2)c(=O)c2ccccc12`, the inhibition was 8.79%.

`O=C(c1sc2ccccc2c1Cl)N1CCN(c2ccc(F)cc2)CC1`: the inhibition is 3.37%.

Take `COc1ccc(NC(=O)COC(C)=O)cc1Cl`: the inhibition is 3.23%.

Take `CCOc1ccc(S(=O)(=O)NCCC(=O)NCC(c2cccs2)N(C)C)cc1` (stereo not given): the inhibition was 8.66%.

Regarding `C#CCNc1cc(C)nc2ncnn12`, the inhibition is 1.75%.

For the compound `CC(C)CNC(=S)N(CCO)Cc1cc2cc3c(cc2[nH]c1=O)OCO3`, the inhibition was 14.8%.

Take `CC(=C1SC(=S)NC1=O)c1ccccc1`: the inhibition is -4.42%.

Turning to `O=C(/C=N/NC(=O)c1ccc(Cl)cc1Cl)c1ccccc1`, the inhibition is 15%.

Take `COc1ccccc1-n1c(SCC(=O)NC2CCCCC2)nc2c(c1=O)SCC2`: the inhibition is 12.8%.

Turning to `COc1ccc(C(=O)Nc2ccccc2NC(=O)c2ccco2)cc1OC`, the inhibition was 11%.

As for `C/C(=C\C(=O)c1ccc(F)cc1)Nc1ccc(N2CCOCC2)cc1`, the inhibition was 15.3%.

As for `O=C(NCCNC(=O)Nc1ccc(Cl)cc1)Nc1ccc(Cl)cc1`, the inhibition is 0.54%.

Consider `CCCCNC(=S)Nc1ccc(Cl)cc1`, for which the inhibition is 8.23%.

Consider `CCOc1ccccc1CNC(=O)C1CCN(c2nn3c(=O)cc(C)nc3s2)CC1`, for which the inhibition was 10.9%.

For the compound `O=[N+]([O-])c1ccc(-n2nnnc2CN2CCOCC2)cc1`, the inhibition was 8.87%.

For the compound `COc1ccc2c(c1)c1ccccc1n2C`, the inhibition was -2.65%.

Regarding `C/C(=N\O)c1ccc2c3ccccc3n(C)c2c1`, the inhibition is 11%.

In the case of `Cc1cc(N2CCOCC2)nc(SCc2c(Cl)cccc2Cl)n1`, the inhibition is 8.06%.

Take `Clc1ccc(CN2CCC(Cc3ccccc3)CC2)cc1`: the inhibition is 14.2%.

As to `O=C(O)C1CCN(Cc2ccccn2)CC1`, the inhibition was 4.54%.

In the case of `O=c1ccn([C@H]2C[C@H](O)[C@@H](CO)O2)c(=O)[nH]1`, the inhibition was 1.01%.

With `CN(CC(=O)NCC(=O)Nc1ccc(F)cc1)C1CCS(=O)(=O)C1` (stereo not given), the inhibition is 3.81%.
